Source: PubChem
Rows were chosen to be rich in hits. Some 4.1% of all compounds tested hit in one or more screens of this group.
hcDAF12 agonist = activators of H. contortus DAF-12 nuclear receptor | HEK293 hcDAF-12 lit1-tk-luc reporter, luminescence; 0% DMSO, 100% Δ7-dafachronic acid | activation, % at 6.8 µM | hit rate 1.4% among 370,000 | AID 652067;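 active = activation above the mean of all tested compounds plus 3 SD, cut at about 5.5% in these data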;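 also: 100% = response to 3 µM Δ7-dafachronic acid high control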
DAX1 inh-1 = NR0B1 (DAX1) inhibition; P51843; HEK293 Gal4-DAX1 luciferase reporter, luminescence; inhibition, % at 6.75 µM; hit rate 0.99% among 340,000; AID 504766;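 active = inhibition above the mean over all tested compounds plus 3 SD, cut at about 4.2% in these data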;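 also: 0% = DAX1-transfected cells with DMSO and 100% = empty-vector control cells with DMSO; inhibition shows as a rise in luminescence from relieved DAX1 repression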
ssDAF12 agonist = activators of S. stercoralis DAF-12 nuclear receptor; HEK293 ssDAF-12/GRIP1 lit1-tk-luc reporter, luminescence; % of 3 µM dafachronic acid response; activation, % at 6.8 µM; hit rate 1% among 370,000; AID 652126;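 active = activation above the mean over all tested compounds plus 3 SD, cut at about 0.9% in these data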;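 also: 0% = DMSO-only wells and 100% = 3 µM delta7-dafachronic acid wells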
hgDAF12 agonist = activates the H. glycines DAF-12 receptor ligand-binding domain; HEK293 GAL4-hgDAF12 UAS-luciferase reporter, agonist luminescence; normalized to butyrate control; activation, % at 6.8 µM; hit rate 1.8% among 370,000; AID 687014;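 active = activation above a cutoff set at the mean of all screened compounds plus 3 SD, cut at about 10% in these data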;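 also: 0% = DMSO wells and 100% = sodium butyrate wells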
DAX1 inh-2 = blocks DAX1 repression of SF-1 activated StAR promoter; HEK293T StAR-luciferase reporter, SF-1/DAX-1 repression relief; inhibition, % at 6.8 µM; hit rate 1.1% among 370,000;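 active = inhibition above the mean over all tested compounds plus 3 SD, cut at about 3.6% in these data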;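 also: 0% = DAX-1 cells with DMSO and 100% = cells lacking DAX-1 with DMSO; higher inhibition means more luminescence from relief of DAX-1 repression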
hgDAF12 conf = hgDAF-12 agonism, confirmation assay. shares compounds with hgDAF12 agonist. HEK293 GAL4-hgDAF12 luciferase reporter, agonist mode; percent of butyrate response. activation, % at 6.8 µM. hit rate 80% among 3,300;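 active = mean activation over triplicate wells above the hit cutoff derived from the earlier primary screen, cut at about 11% in these data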;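 also: 0% = DMSO low control and 100% = 2 mM sodium butyrate high control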
LXR ag 2 = LXR-beta agonism as DAF-12 counter-screen; AID 743051; activation, % at 6.8 µM; HEK293 Gal4-LXR luciferase reporter, 24 h; 3,300 tested, under 10 active; shares compounds with hgDAF12 agonist;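 active = mean activation of the triplicate above a set limit carried over from the primary screen, none filed active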
Target sequence (P55055 whole entry, looked up, the tested form may be a part): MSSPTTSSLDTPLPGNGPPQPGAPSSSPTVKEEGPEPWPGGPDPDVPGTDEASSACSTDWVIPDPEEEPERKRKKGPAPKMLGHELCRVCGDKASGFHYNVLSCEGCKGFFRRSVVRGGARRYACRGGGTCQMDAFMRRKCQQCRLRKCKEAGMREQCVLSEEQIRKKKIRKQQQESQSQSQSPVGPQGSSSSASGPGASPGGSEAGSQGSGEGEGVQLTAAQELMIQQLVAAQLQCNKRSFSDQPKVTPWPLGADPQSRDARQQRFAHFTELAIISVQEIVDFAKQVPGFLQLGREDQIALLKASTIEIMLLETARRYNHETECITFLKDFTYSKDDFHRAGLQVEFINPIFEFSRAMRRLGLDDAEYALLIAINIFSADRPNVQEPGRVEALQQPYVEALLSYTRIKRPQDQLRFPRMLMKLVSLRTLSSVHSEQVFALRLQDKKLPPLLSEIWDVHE
Active calls of the source: *.

O=C(NN=C1CCCC1)c1cccc(O)c1 was read as hcDAF12 agonist 3, DAX1 inh-1 1, ssDAF12 agonist 1, hgDAF12 agonist 14*, DAX1 inh-2 3, hgDAF12 conf 2 and LXR ag 2 0.
For CCCC(CCC)=NNC(=O)c1ccccc1F the results were hcDAF12 agonist 2, DAX1 inh-1 3, ssDAF12 agonist 0, hgDAF12 agonist 16*, DAX1 inh-2 3, hgDAF12 conf 4 and LXR ag 2 0.
`O=C(Nc1ccccn1)c1csc2c1CCCC2` gave hcDAF12 agonist 6.0*, DAX1 inh-1 1, ssDAF12 agonist 0, hgDAF12 agonist 19*, DAX1 inh-2 3, hgDAF12 conf 16* and LXR ag 2 1.
CC(=Nc1ccc(C)cc1C)c1sc2ccccc2c1O was read as hcDAF12 agonist 5.7*, DAX1 inh-1 5.8*, ssDAF12 agonist 1.9*, hgDAF12 agonist 21*, DAX1 inh-2 4.2*, hgDAF12 conf 24* and LXR ag 2 1.
`COc1cc(C2Nc3ccccc3C(=O)N2c2ccc(Cl)cc2)c(Cl)cc1OCC(=O)O` (configuration not stated) gave hcDAF12 agonist 5, DAX1 inh-1 3, ssDAF12 agonist 1, hgDAF12 agonist 14*, DAX1 inh-2 4.0*, hgDAF12 conf 9 and LXR ag 2 1.
Screening C/C(=N\NC(=O)c1ccccc1)c1cccc(Br)c1 returned hcDAF12 agonist 3, DAX1 inh-1 2, ssDAF12 agonist 0, hgDAF12 agonist 14*, DAX1 inh-2 1, hgDAF12 conf 7 and LXR ag 2 0.
`O=C(NCCCn1ccnc1)Nc1ccc(Cl)cc1` gave hcDAF12 agonist -1, DAX1 inh-1 2, ssDAF12 agonist -1, hgDAF12 agonist 1 and DAX1 inh-2 0.
CCOc1ccc(OCc2cccc(C(=O)N3CCCCCC3)c2)cc1 was read as hcDAF12 agonist 5, DAX1 inh-1 -6, ssDAF12 agonist 0, hgDAF12 agonist 16*, DAX1 inh-2 3.8*, hgDAF12 conf 16* and LXR ag 2 1.
C=CCNc1ncnc2c1cnn2-c1cccc(C)c1 was read as hcDAF12 agonist 2, DAX1 inh-1 2, ssDAF12 agonist -1, hgDAF12 agonist 17*, DAX1 inh-2 6.3*, hgDAF12 conf 16* and LXR ag 2 1.
COc1ccccc1/C=N/Nc1nccnc1Cl was read as hcDAF12 agonist 5.8*, DAX1 inh-1 1, ssDAF12 agonist 0, hgDAF12 agonist 14*, DAX1 inh-2 3, hgDAF12 conf 10* and LXR ag 2 0.
`COc1cc(C2C(C(C)=O)=C(O)C(=O)N2CCc2c[nH]c3ccccc23)ccc1O` (configuration not stated) gave hcDAF12 agonist 0, DAX1 inh-1 2, ssDAF12 agonist 0, hgDAF12 agonist 2 and DAX1 inh-2 1.
Screening COc1ccc(NC(=O)CSc2nc(N)c3cc4c(nc3n2)CCCC4)cc1 returned hcDAF12 agonist -1, DAX1 inh-1 -1, ssDAF12 agonist -1, hgDAF12 agonist 18*, DAX1 inh-2 -1, hgDAF12 conf 5 and LXR ag 2 0.
`S=C(NCc1ccco1)Nc1ccc(Br)cc1Cl` gave hcDAF12 agonist 2, ssDAF12 agonist -1, hgDAF12 agonist 13*, DAX1 inh-2 0, hgDAF12 conf 4 and LXR ag 2 0.
For Cc1ccc(NCCC(=O)c2cccs2)cc1C the results were hcDAF12 agonist 4, DAX1 inh-1 1, ssDAF12 agonist 1, hgDAF12 agonist 15*, DAX1 inh-2 2, hgDAF12 conf 15* and LXR ag 2 1.
`CCOc1ccc(CCNC(=O)COC(=O)c2[nH]c(C)c(C(C)=O)c2C)cc1OCC` gave hcDAF12 agonist -1, DAX1 inh-1 2, ssDAF12 agonist -1, hgDAF12 agonist 3 and DAX1 inh-2 -1.
`CCCN1CCCCC(NC(=O)c2ccc(C)cc2C)C1=O` (configuration not stated) gave hcDAF12 agonist 0, ssDAF12 agonist -1, hgDAF12 agonist 0 and DAX1 inh-2 0.
Screening CC(=O)NC(CCS(C)(=O)=O)C(=O)Nc1ccccc1C (configuration not stated) returned hcDAF12 agonist -2, DAX1 inh-1 1, ssDAF12 agonist -1, hgDAF12 agonist -1 and DAX1 inh-2 -1.
For c1ccc(CSc2ccc(-c3ccccn3)nn2)nc1 the results were hcDAF12 agonist 3, DAX1 inh-1 1, ssDAF12 agonist 0, hgDAF12 agonist 16*, DAX1 inh-2 3, hgDAF12 conf 10 and LXR ag 2 1.
Cc1cc(OCc2cc(C(=O)NC(C)c3cnn(C)c3)no2)cc(C)c1Cl (configuration not stated) was read as hcDAF12 agonist 4, DAX1 inh-1 2, ssDAF12 agonist 0, hgDAF12 agonist 16*, DAX1 inh-2 2, hgDAF12 conf 13* and LXR ag 2 1.
For O=C(O)c1ccc(N/N=C/C2=Cc3ccccc3OC2)cc1 the results were hcDAF12 agonist 3, DAX1 inh-1 11*, ssDAF12 agonist 0, hgDAF12 agonist 19*, DAX1 inh-2 4.1*, hgDAF12 conf 16* and LXR ag 2 0.
Screening Cc1ccc(-n2c(C)nn(CCOc3ccccc3)c2=O)cc1 returned hcDAF12 agonist 2, DAX1 inh-1 1, ssDAF12 agonist -1, hgDAF12 agonist 13*, DAX1 inh-2 3, hgDAF12 conf 9 and LXR ag 2 0.
COc1ccc(S[C@]2(C(=O)N3CCN(c4ncccn4)CC3)CC(=O)N(C(=O)Nc3ccc(C)c(Cl)c3)[C@@H]2c2ccc(OC)cc2)cc1 was read as hcDAF12 agonist -1, ssDAF12 agonist -1, hgDAF12 agonist 1 and DAX1 inh-2 0.
CN1C(=O)C(c2cn(C)c3ccccc23)(c2cn(C)c3ccccc23)c2cc(F)ccc21 was read as hcDAF12 agonist 3, ssDAF12 agonist 2.4*, hgDAF12 agonist 14*, DAX1 inh-2 -1, hgDAF12 conf 2 and LXR ag 2 0.
Screening CS(=O)(=O)c1ccc2nc(NC(=O)Nc3ccccc3F)sc2c1 returned hcDAF12 agonist 2, DAX1 inh-1 7.3*, ssDAF12 agonist 0, hgDAF12 agonist 15*, DAX1 inh-2 3, hgDAF12 conf 27* and LXR ag 2 1.
Clc1ccc2nc(N3CCCCC3)[nH]c2c1 was read as hcDAF12 agonist 5.7*, DAX1 inh-1 1, ssDAF12 agonist 0, hgDAF12 agonist 20*, DAX1 inh-2 4.5*, hgDAF12 conf 17* and LXR ag 2 1.
Screening O=C(NCCCc1ccccc1)[C@H](Cc1c[nH]c2ccccc12)NC1(C(=O)NCCc2c[nH]c3ccccc23)CCOCC1 returned hcDAF12 agonist 1, ssDAF12 agonist 0 and hgDAF12 agonist -4.
